Screen size: about 68,000 compounds; about 2,700 (4%) showed an effect of 50% or more. This is one part of a sample in which strong results are shown more often than they occur.

In ChEMBL document CHEMBL4513216, “Probing the Open Global Health Chemical Diversity Library for Multistage-Active Starting Points for Next-Generation Antimalarials” (ACS Infect Dis, 2020) one finds INHIBITION data, which are given here for 53 compounds.

The experiment has as its system Plasmodium berghei. In words: Screen against P. berghei liver stage (PbLuc), transformed with Luciferase, at 2uM. The class given is functional, HepG2. As to conditions: tested at 2 uM.
On to `O=C(c1ccco1)N1C2CCC(O)(CC2)C1CO` (stereo not drawn), for which the INHIBITION amounted to 3.38%.

On to `CN(CC1CCCC1)C(=O)c1cn(C)nc1-c1cccnc1`, for which the INHIBITION is listed as 32.67%.

Consider `CC(C)(C)CC(=O)Nc1ncn(CC(=O)NCc2ccccc2)n1`, for which the INHIBITION worked out at -34.98%.

In the case of `CCCn1ncc(C(=O)NC(C)c2c(C)nn(CC)c2C)c1C` (stereo not drawn), the INHIBITION was -21.14%.

Turning to `Cc1ccc(CN2Cc3cnn(C)c3C(COCC3CC3)C2)o1` (stereo not drawn), the INHIBITION amounted to 47.63%.

As to `COc1ccc(C(=O)NCCCNc2ncccn2)c(OC)c1`, the INHIBITION was 48.21%.

On to `CCOc1ccc(Cl)c(C(=O)NCc2ccc(C(=O)NC)cc2)n1`, for which the INHIBITION is 23.92%.

On to `O=C(CCCN1CCCCC1)N1CCN(C(=O)c2ccc[nH]2)CC1`, for which the INHIBITION was 2.7%.

On to `Cc1nnc(SC2CCN(c3sccc3C#N)C2=O)s1` (stereo not drawn), for which the INHIBITION came to 57.91%.

As for `CN1CCCC(CCC(=O)N2CCc3sc(C(=O)N(C)C)cc3C2)C1` (stereo not drawn), the INHIBITION turned out to be 74.44%.

Take `O=C(N[C@]12CC1CN(C(=O)c1ccco1)C2)c1ccoc1` (stereo partly drawn): the INHIBITION stood at 14.47%.

Consider `Cc1ccc(NC2CCN(C(=O)c3nccc4ccccc34)CC2)nn1`, for which the INHIBITION was -27.5%.

With `O=C(C1CCCO1)N1CCc2ncnc(NC3CCC3)c2CC1` (stereo not drawn), the INHIBITION is on record as 46.32%.

`CCc1ccccc1C(=O)N1CCCC1CC(=O)c1cnn(C)c1` (stereo not drawn): the INHIBITION turned out to be -7.41%.

For `Cc1ccccc1CN(CCN(C)C)Cc1ccc(C(=O)O)cc1`, the INHIBITION was 34.07%.

In the case of `CCCS(=O)(=O)N1CC(=O)N(Cc2cccc(OC)c2OC)CC(O)C1` (stereo not drawn), the INHIBITION is given as -13.32%.

Turning to `CN(C)C(=O)N1CC[C@@H](O)[C@@H]1Cc1cnn(C)c1`, the INHIBITION came out at 12.88%.

On to `O=C(CNC(=O)c1c(F)cccc1Cl)Nc1ccc(F)cn1`, for which the INHIBITION is reported as 67.28%.

On to `O=c1c2sccc2nc2n1CCN(Cc1ccc(F)c(F)c1)CC2`, for which the INHIBITION was 15.72%.

On to `Cc1ccc(-c2nc(C3CCN(C(=O)c4ccnn4C)CC3)no2)cn1`, for which the INHIBITION is recorded as 10.65%.

With `CNS(=O)(=O)c1cccc(C(C)NCc2ccccc2)c1` (stereo not drawn), the INHIBITION is reported as 12.75%.

Take `CN1CCC2(CC1)CN(C(=O)c1cccnc1)Cc1ccccc12`: the INHIBITION was -19.51%.

Consider `Nc1nccc(C2CCCCN2Cc2cccc(F)c2)n1` (stereo not drawn), for which the INHIBITION is given as 25.72%.

As for `CS(=O)(=O)CCOCCNc1ccc2ccc(F)cc2n1`, the INHIBITION turned out to be 35.63%.

With `CN(Cc1nc2ccccc2s1)C1CCCN(c2cccnn2)C1` (stereo not drawn), the INHIBITION is listed as 29.39%.

Turning to `CCc1nnc(SCC(=O)N2CCc3[nH]nc(C4CCC4)c3C2)o1`, the INHIBITION turned out to be 66.4%.

Turning to `COc1cccc(F)c1-c1nc2c([nH]1)c(C1CC1)nn2C`, the INHIBITION was found to be 21.14%.

On to `CC(=O)N1CCN(C(=O)c2[nH]nnc2Nc2ccccc2F)CC1`, for which the INHIBITION is recorded as -66.39%.

`F[C@@H]1CN(CC2CC2)C[C@@H]1OCc1nc2cnccc2[nH]1`: the INHIBITION is 25.94%.

For the compound `CN1CCCN(C[C@@H]2CN(c3nc(C(N)=O)cs3)C[C@@H]2CO)CC1`, the INHIBITION is 19.56%.

As to `COc1ccc(-n2ccc(C(=O)NCCN3CCCCCC3)n2)cc1`, the INHIBITION is given as 23.42%.

With `Cc1cnn(CCNCc2nc(-c3ccccc3Cl)no2)c1`, the INHIBITION worked out at 73.05%.

`CN1CCN(C(=O)c2ccc(=O)n(C)c2)c2ccccc21`: the INHIBITION turned out to be 51.19%.

Regarding `CC(=O)N1CCN(C(C)c2nnc(CC(C)C)o2)CC1` (stereo not drawn), the INHIBITION is listed as 2.02%.

For `COc1c(C)cnc(CN(C)C2CCCCC2)c1C`, the INHIBITION is given as 11.8%.

On to `COC(=O)N1CCc2ccc(NC(=O)c3cn(C)nn3)cc2C1`, for which the INHIBITION is reported as 41.44%.

Turning to `CCOc1ccccc1C(=O)N(C)C(C)c1ccc(S(C)(=O)=O)cc1` (stereo not drawn), the INHIBITION was 91.01%.

As to `Cn1cc(CN2CCCC3(COCCN(c4cccnc4)C3)C2)cn1` (stereo not drawn), the INHIBITION worked out at 18.15%.

Regarding `O=C(Nc1cccnc1)[C@@H]1C[C@H]2OCC[C@H]2N(Cc2nccs2)C1`, the INHIBITION is given as 1.06%.

Turning to `Cn1c(CN2CCCCC2)cc(=O)c(O)c1CN1CCCCC1`, the INHIBITION is reported as 14.97%.

Consider `COc1cccc(C(=O)Nc2ccc(OCCC(N)=O)cc2)c1OC`, for which the INHIBITION turned out to be -20.19%.

Take `COc1ccccc1Nc1nc2c(s1)C(=O)CN(C(=O)CC(C)C)C2`: the INHIBITION came out at 2.6%.

With `Cn1cnnc1SCC(=O)N1C[C@@H]2CC[C@H]1CN(Cc1cccnc1)C2`, the INHIBITION was determined as 12.74%.

Take `COCc1cccc(C(=O)N2CCCN(C(=O)OCC(C)C)CC2)c1`: the INHIBITION is recorded as 29.19%.

Turning to `O=C(c1ccc(-c2nc[nH]n2)cc1)N1CC[C@H](CO)[C@@H](O)C1`, the INHIBITION was -94.13%.

Regarding `CCN1CCNC(=O)C12CCN(S(=O)(=O)c1ccc(F)cc1)CC2`, the INHIBITION is 26.55%.

Consider `Cn1ccc(C(=O)NCc2ccc(N3CCOCC3)nc2)cc1=O`, for which the INHIBITION is 52.17%.

As for `CC(CN(C)C)Nc1nc(O)cc(Cc2ccccc2F)n1` (stereo not drawn), the INHIBITION is reported as 21%.

On to `CC(C)C(CNCc1cccc2c1OCO2)N1CCOCC1` (stereo not drawn), for which the INHIBITION is recorded as 21.72%.

For `O=C(Nc1cn[nH]c1)N1CCN(CCSc2ccccc2)CC1`, the INHIBITION came out at -11.24%.

Regarding `Cn1ccnc1CC1CCCN(Cc2noc(C3CC3)n2)C1` (stereo not drawn), the INHIBITION was found to be 11.24%.

In the case of `CN(Cc1ccc(F)cc1C#N)CC(F)(F)F`, the INHIBITION turned out to be 4.12%.

Take `Cc1nccn1-c1ccc(NC(=O)C2CCCN2CC2CC2)cc1` (stereo not drawn): the INHIBITION came out at 69.67%.
